Test results: PubChem BioAssay (Tox21)
Results filed as inconclusive are left out. A number with no mark means an inactive call. Calls follow the shape of the full dose curve.

experiment: qHTS assay to identify small molecule agonists of the endoplasmic reticulum stress response signaling pathway - cell viability counter screen (AID 1159517); conditions: ESRE-bla HeLa viability, CellTiter-Glo luminescence, 5 h; series mostly up to 61 µM; activity change, negative = cytotoxicity: at the top concentration; also: nearly all actives have a fitted effect of over 50% in size
Text: U.S. Tox21 Program National Center for Advancing Translational Sciences [NCATS] NIH Chemical Genomics Center [NCGC] U.S. Environmental Protection Agency [EPA] National Institutes of Environmental Health Sciences [NIEHS] National Toxicology Program [NTP] U.S. Food and Drug Administration [FDA] Tox21 Assay Overview: Endoplasmic Reticulum (ER) plays an important role in cellular signaling, protein folding/maturation, stress response, lipid biosynthesis, calcium storage and release etc. Under stress conditions, proteins in ER misfold or unfold, and leading to the expression of ER stress responsive genes. ER stress has been associated with a variety of pathophysiological conditions such as cancer, inflammation, neurodegenerative diseases, diabetes, ischemic heart disease etc. To identify the compounds that induce ER stress response, an ER stress reporter cell line, CellSensor ESRE-bla HeLa (Life Technologies, Carlsbad, CA) containing a beta-lactamase reporter gene under control of the Endoplasmic reticulum Stress Response Element (ESRE) was used to screen Tox21 10K compound library. The cytotoxicity of the Tox21 compound library against the ESRE-bla HeLa cell line was tested in parallel by measuring cell viability using the CellTiter-Glo assay in the same wells.
Tox21 Assay Protocol Summary: ESRE-bla HeLa cells were dispensed at 1,500 cells/6 uL of assay medium per well into black wall/clear-bottom 1536-well plates using a Multidrop Combi (ThermoFisher Scientific, Waltham, MA) dispenser. After the assay plates were incubated at 37 C and 5% CO2 for an overnight, 23 nL of compounds dissolved in DMSO, positive controls or DMSO only was transferred to the assay plate by a Pintool station (Kalypsys, San Diego, CA). The assay plates were incubated at 37 C and 5% CO2 for 5 hr. One uL of LiveBLAzer B/G FRET substrate (Life Technologies) was added using a FRD (Flying Reagent Dispenser, Aurora Discovery, San Diego, CA) and the plates were incubated at room temperature for 2 hr. Fluorescence intensity (405 nm excitation, 460 nm and 530 nm emissions) was measured using an Envision plate reader (PerkinElmer, Shelton, CT). For cytotoxicity, 4 ul/well of CellTiter-Glo reagent was added into the assay plates using an FRD. After 30 min incubation at room temperature, the luminescence intensity was measured using a ViewLux plate reader (PerkinElmer).
% is scaled to controls: 0 for no effect and ±100 for the full control effect.

Row | Structure (SMILES) | activity change, negative = cytotoxicity
1 | OCCBr | 12.9%
2 | OCCSCSCCO | -0.0452%
3 | CN/C(=N\[N+](=O)[O-])NCC1CCOC1 (stereo not given) | 0.934%
4 | CCC(=O)C(CCN(C)C)(c1ccccc1)c1ccccc1 | -15.8%
5 | Nc1c(Br)cc([N+](=O)[O-])cc1[N+](=O)[O-] | -1.14% [at 78.8 µM]
6 | CCCCC(=O)Cl | 6.8% [at 78.8 µM]
7 | COc1cccc(C(=O)NN(C(=O)c2cc(C)cc(C)c2)C(C)(C)C)c1C | 2.1%
8 | Cc1ncc2n1-c1ccc(Cl)cc1C(c1ccccc1F)=NC2 | -10.6%
9 | O=C1c2ccccc2C(=O)c2ccccc21 | 5.38% [at 28.5 µM]
10 | CNC(=O)Oc1ccc(N(C)C)c(C)c1 | -15%
11 | OC(c1ccccc1)(c1ccccc1)C1CCNCC1 | 7.98%
12 | CS(=O)(=O)c1cc(C(F)(F)F)ccc1C(=O)c1cnoc1C1CC1 | 10.9%
13 | Cc1ncc(CNC(=O)N(CCCl)N=O)c(N)n1 | -2.61%
14 | CC1CCC(=O)O1 (stereo not given) | 13.5%
15 | CC1(C(=O)Nc2ccc(O)c(Cl)c2Cl)CCCCC1 | -9.45%
16 | COc1cc(OC)nc(Oc2cccc(Oc3nc(OC)cc(OC)n3)c2C(=O)O)n1 | 0.464%
17 | NC(=O)O | 13.2%
18 | C=CCC1=C(C)[C@@H](OC(=O)[C@@H]2[C@@H](C=C(C)C)C2(C)C)CC1=O | -24.3%
19 | O=[N+]([O-])c1cccc2cccnc12 | -1.74% [at 78.8 µM]
20 | Clc1ccccc1N1CCNCC1 | -7.08%

Row | Structure (SMILES) | activity change, negative = cytotoxicity
21 | CN1CCN(C(=O)O[C@H]2c3nccnc3C(=O)N2c2ccc(Cl)cn2)CC1 | -0.549%
22 | N#CC(CCc1ccc(Cl)cc1)(Cn1cncn1)c1ccccc1 (stereo not given) | -22.1%
23 | CNC(=O)Oc1ccccc1C1OCCO1 | -5.01%
24 | CCCSC(=O)N(CCC)CCC | 6.68%
25 | CCCCCCBr | 6.07% [at 78.8 µM]
26 | O=C(Nc1ccccc1)c1ccccc1I | -10.4%
27 | CC(Cl)(Cl)[N+](=O)[O-] | 9.82%
28 | NC(=S)C(N)=S | 16.2%
29 | C[C@@H]1CN(C2CCC(C#N)(c3ccc(F)cc3)CC2)CC[C@]1(C(=O)O)c1ccccc1 (stereo not given in full) | -0.909%
30 | CC(N)=S | 16.2%
31 | CC(C)[N+](=O)[O-] | 0.977%
32 | C[C@]12CC[C@H]3[C@@H](CC=C4C[C@@H](O)CC[C@@]43C)[C@@H]1CC[C@@H]2O | -0.172%
33 | CCC(C)(C)c1cc(-n2nc3ccccc3n2)c(O)c(C(C)(C)CC)c1 | 19.1% [at 78.8 µM]
34 | Cc1cc(C)nc(Nc2ccccc2)n1 | 5.18%
35 | ClCCCN1CCN(c2cccc(Cl)c2)CC1 | 0.726%
36 | COc1cc2c(cc1OC)[C@@]13CCN4CC5=CCO[C@H]6CC(=O)N2[C@H]1[C@H]6[C@H]5C[C@H]43 | 6.12%
37 | CCCCCCI | 4.9%
38 | CCOP(=S)(OCC)SCSP(=S)(OCC)OCC | -6.35%
39 | CC(C)(C)NCC(O)c1cc(Cl)c(N)c(Cl)c1 (stereo not given) | 0.0291%
40 | C=C(C)CN(CC)c1c([N+](=O)[O-])cc(C(F)(F)F)cc1[N+](=O)[O-] | -15.9%
